Experimental data taken from the supplement of paper PMC6555819.

Columns and labels:
Test in all cases: PBM binding z-score (relative to random genomic background probes); higher = stronger binding; sequences stand for … in GC…GCGATTGACAGCGTAGAATGAAGG
[1] = tested on: RARb homodimer (NR concentration 270 nM)
How it was run: (§1)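 The probes on custom Agilent 4×180K protein-binding microarrays were double-stranded, with 34-nt variable regions bearing direct-repeat seeds, single-nucleotide variants, half-site ablations and random human genomic background sequences. Incubation lasted 1 h with ligand-free nuclear receptor dimers in PBS pH 7.4, 2% milk, 0.02% Triton X-100, 1 mM DTT, 0.2 mg/mL BSA and 0.4 mg/ml salmon testes DNA. Antibodies against each partner (one per run) detected bound dimers, and fluorescence scans were regression-normalized. Binding z-scores take the random background probes as reference.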

[2] = tested on: RARg:RXRa (NR concentration 270 nM, RXRa partner concentration 90 nM)
How it was run: as §1

[3] = tested on: RARg homodimer (NR concentration 270 nM)
How it was run: as §1

[4] = tested on: RXRa DBDmut IVT, anti-RXR (DBD mutation: RXRa K156A/R161A, NR concentration 90 nM)
How it was run: as §1

[5] = tested on: RXRa homodimer (NR concentration 180 nM)
How it was run: as §1

[6] = tested on: THRa:RXRa (NR concentration 90 nM, RXRa partner concentration 90 nM)
How it was run: as §1

[7] = tested on: THRa homodimer (NR concentration 90 nM)
How it was run: as §1

[8] = tested on: VDR homodimer (NR concentration 270 nM)
How it was run: as §1

Row | Sequence | PBM binding z-score [1] | PBM binding z-score [2] | PBM binding z-score [3] | PBM binding z-score [4] | PBM binding z-score [5] | PBM binding z-score [6] | PBM binding z-score [7] | PBM binding z-score [8]
1 | GCATACAGGTGAAACGCAGGTAACTCAGGGTGGC | 0.299 | 1.03 | 0.276 | -0.217 | 0.854 | 1.42 | -0.151 | -0.463
2 | CCTATTAGTTGATCATAAGGGCAACCGAAGCTCG | 1.43 | 0.898 | 0.868 | 0.845 | 0.308 | 1.69 | 1.05 | 1.1
3 | GCTTATGGGTCAAAGGTTATAGCATGAATAGAAT | 3.09 | 6.53 | 4.48 | 2.11 | 9.21 | 3.41 | -0.168 | 1.13
4 | TAGCCTAGGTCATGGGCCGGTATACCACGCGAAC | 3.04 | 4.1 | 4.58 | -0.511 | 3.4 | 3.15 | 1.37 | 0.45
5 | CCGAGTTGGTCAGGAGGTCACACACCGGATATGA | 4.31 | 5.33 | 4.41 | 1.8 | 4.96 | 3.47 | 2.02 | 3.09
6 | ATCTCTAGGTAAGTCTCAGTTCAGTGAAGAACGC | 1.02 | 0.158 | 0.271 | 0.813 | 0.0582 | 1.07 | 1.23 | 1.72
7 | CGTCCAAGGTCAGACAGGTCAGTGAATGCCGAGT | 4.84 | 5.32 | 6.13 | 3.11 | 4.43 | 3.97 | 2.16 | 3.77
8 | CATACAGCGTCAGCTAGGCCAGAGTAGGGACGGC | -0.506 | -0.321 | -0.175 | -0.697 | -0.412 | -0.637 | -0.62 | -0.797
9 | CGAACTAGGTCATCCAGGACAGTCAATACATTGA | 3.04 | 4.11 | 5.21 | 2.72 | 3.39 | 3.81 | 2.01 | 2.52
10 | TAGCCTAGGTCATGCGGGCCAGGATAGTGTCGGC | 3.1 | 3.77 | 4.7 | 0.23 | 2.94 | 3.06 | 0.933 | 0.706
11 | AGTCAAAGTTCATCTAGGTACCGTAAGATATGCT | 3.72 | 5.39 | 5.76 | 4.67 | 4.36 | 3.05 | -0.565 | 5.46
12 | AGTCAAAGTTCATCTAGGCAACGTAAGATATGCT | 3.91 | 5.49 | 6.04 | 4.78 | 4.97 | 2.22 | -0.142 | 4.64
13 | CGTCCAAGGTCAACGGTCAGTGAAGAGATGACGG | 4.55 | 6.08 | 6.47 | 3.36 | 5.56 | 4.13 | 2.62 | 2.15
14 | AATACAGGGTCATCGCAGGCCAGAGTACGCACAG | 3.53 | 5.41 | 5.21 | 3.48 | 6.8 | 4.75 | 1.42 | 3.55
15 | TCGAGTAGGTTAGACGGGGCATTCAGCCAACATA | 0.538 | 0.307 | 0.0787 | 0.0493 | 0.305 | 0.812 | -0.51 | -0.0872
16 | TCTTATAGGTAAAAGGTGAAAGTCGGTGTGGTAA | 1.91 | 2.24 | 0.977 | 1.69 | 3.2 | 1.8 | 0.525 | 0.326
17 | TCTATTAGTTGGTTAGGGCAACCGAAACAGCGGA | 0.686 | 0.47 | 0.667 | 0.779 | 0.412 | 0.638 | 0.431 | 0.587
18 | CTCGAAAGGTCGTGCTCAGGTGAGTTTACCAAAC | 2.8 | 5.22 | 4.34 | 2.46 | 5.17 | 3.84 | 1.18 | 3.54
19 | GGAACGAGGGCAAAGTTGATAACATCTGTCGACG | 1.21 | 2.19 | 1.97 | 2.93 | 1.93 | 1.27 | -0.123 | 1.42
20 | TTATATAGGTAAAAGGTGAAAGTCGGTGTGGTAA | 1.62 | 2.08 | 0.991 | 0.197 | 2.87 | 1.77 | 0.486 | 0.445
21 | AATACACGGTCATCGTAGGCCAGAGTACGCACAG | 2.36 | 2.06 | 2.76 | 0.479 | 1.07 | 2.15 | -0.0649 | 0.733
22 | TCTATTAGTTTATTAGGGCAACCGAAACAGCGGA | 1.56 | 1.15 | 1.09 | 1.92 | 0.82 | 1.54 | 1.62 | 1.29
23 | TCTTGTGGATCAATAGAGGTTAAGAAAGTGCGCT | 1.26 | 0.875 | 0.534 | 0.749 | 1.22 | 2.23 | -0.3 | 0.314
24 | TATACAGGGTCAAAGGCCCGAGTACGAATGTCGA | 2.83 | 5.28 | 4.67 | 2.83 | 5.91 | 3.23 | 0.794 | 2.5
25 | CCGACTGGGGCAAAGGTTACTATACTCAGTACGA | 1.74 | 2.75 | 1.37 | 0.148 | 2.8 | 1.44 | -0.197 | 0.164
26 | TTACCAAGGTGAGCTGACGTCGTTGATCCAACTC | -0.0202 | 0.00493 | 0.0726 | -0.698 | 0.32 | 0.839 | -0.28 | -1.04

Row | Sequence | PBM binding z-score [1] | PBM binding z-score [2] | PBM binding z-score [3] | PBM binding z-score [4] | PBM binding z-score [5] | PBM binding z-score [6] | PBM binding z-score [7] | PBM binding z-score [8]
27 | ATCGAAAGGACGAAGGTGAGTATACCCACCCGAA | 0.646 | 1.11 | 1.26 | -0.397 | 0.555 | 0.23 | -0.316 | -0.271
28 | CCTCGGAGGACAACAGGAGGCCAGAGCTGCCAGA | 0.662 | 0.553 | 1.08 | -0.152 | -0.394 | 0.476 | -0.155 | -0.208
29 | ATCTGTAGGTAACCAAGTTCAGTGAATGCCGAAC | 1.32 | 0.689 | 0.722 | 0.655 | 0.689 | 1.26 | 0.246 | 2.56
30 | ACTCGGAGCACAAAGGTCAGAGCTACGCCAGTGA | 4.45 | 5.16 | 5.11 | 0.345 | 4.98 | 2.63 | -0.28 | 0.477
31 | CCTTACGGGTCGAGGTTATAGCACGGGTGGTACG | 1.42 | 1.78 | 1.16 | -0.662 | 2.5 | 1.84 | 0.377 | 0.977
32 | CAAACTAGGTCACGAAAGGTCAAAGACGAATGAC | 5.96 | 7.75 | 8.37 | 2.55 | 8.19 | 5.15 | 2.72 | 3.52
33 | ACAGACAGGAGAGTGAAGGTAACTCAGCTGGACG | 0.0737 | 0.0775 | 0.235 | -0.483 | 0.0394 | 0.195 | 0.113 | -0.235
34 | TCTGTTAGTTGAAGGGCAACCGACGAGTCCGTTT | 1.22 | 0.835 | 0.708 | 1.1 | 0.588 | 0.412 | 0.0955 | 1.67
35 | ATCGAAAGGTCGAGGCGAGTATAGAGAAAGGGAA | 1.95 | 3.9 | 3.91 | 0.625 | 4.19 | 1.83 | -0.512 | 0.276
36 | TAGCCTAGGTCATGCGCCAGTATACCACGCGAAC | 2.94 | 3.96 | 4.3 | 0.931 | 3.24 | 3 | 1.31 | 0.653
37 | AGAACGAGGGCGATGAGTTGATAGCACGGGTGGC | -0.239 | -0.0988 | 0.302 | 1.06 | 0.298 | -0.0851 | -0.71 | 2.17
38 | GCGACTGGGGCATCAGCAGGTTAACATAACTTAA | 1.03 | 1.09 | 0.785 | -0.118 | 0.5 | 1.04 | -0.291 | -0.312
39 | GGAACGAGGGCAAAGTTGATAGAATCTGTCGACG | 1.19 | 2.18 | 1.77 | 2.54 | 2.06 | 1.39 | -0.286 | 1.42
40 | GATACAGGGTCAAGGCCAGAGTCCGCGTATTGAT | 3.62 | 5.35 | 4.89 | 1.91 | 5.5 | 3.52 | 1.37 | 1.73
41 | TAGCCTAGGTCATTCAGGGGCCAATATAGAAAGC | 3.51 | 6.6 | 4.84 | 2.06 | 3.15 | 3.85 | 0.878 | 2.13
42 | GCTCGGCGGACAAGGTCAGAGCTTTGTCCGTAGA | 2.47 | 2.59 | 2.54 | -0.314 | 2.11 | 2.25 | 0.553 | 0.0541
43 | GCTAATAGTTGAAAGGGCAACCGAATGATTCTCG | 2.13 | 1.68 | 1.44 | 0.805 | 1.76 | 0.716 | -0.4 | 0.235
44 | CGTCCAAGGTCAGGGAGGTCAGTGAATGCCGAGT | 5.45 | 6.54 | 7.67 | 2.48 | 6.37 | 4.58 | 3.43 | 5.37
45 | CGTCAAGGTTCAACTAAGGTAACGTAAAGCACGC | 2.36 | 3.57 | 2.98 | 4.42 | 3.53 | 5.38 | 1.72 | 3.36
46 | TCTTGTAGATTAAGCAGGTTAAGAAAGCCTGAGT | 0.394 | -0.0145 | -0.457 | 0.673 | 0.377 | 0.509 | -0.386 | 0.113
47 | CAAACTAGGCCAAAGGTCAAAGTCGAGCCAACCA | 4.89 | 6.83 | 5.59 | 1.38 | 7.49 | 3.93 | 0.417 | 1.61
48 | CCTACTGGGCCATCAGGTCATAGATATCAACGTT | 2.46 | 2.03 | 1.95 | -0.116 | 1.28 | 3.09 | 2.91 | 1.11
49 | AGTCAAAGTTCACTAGGTGACGTAAGATTCAGCT | 4 | 5.11 | 5.68 | 4.42 | 3.96 | 2.33 | 0.0713 | 3.73
50 | CAAACTAGGTCAAGGACAAAGTCGGTTTGTGCCA | 3.2 | 3.97 | 4.91 | 1.39 | 2.52 | 3.58 | 2.25 | 0.988
51 | ACAGACAGGTGATGAAGGTAACTGAGGCTATCAT | 0.244 | 0.321 | 0.603 | -0.383 | 0.305 | 1.33 | -0.0787 | -0.259
52 | TAGCCTAGGTCAGATCGGGCCCGTATACGCTATA | 1.94 | 2.58 | 3.06 | -0.297 | 1.37 | 2.39 | 0.0174 | -0.316
